Results filed as inconclusive are left out. Activity calls are given as the source filed them. Calls come from the whole dose curve; as a rule, active = well fitted cell-killing curve with a large enough effect; inconclusive = small, poorly fitted or top-dose-only effect, or effect the other way; inactive = flat fitted curve, though single readings scatter.
What follows are compounds tested on SKOV3 (assay: Primary qHTS to identify gynecologic anti-cancer compounds using libraries of approved drugs and bioactive compounds (AID 1345084; note: nearly all actives have a fitted effect of over 55% in size)). Conditions: Gynecologic cancer cell panel viability, ATPlite luminescence, 48 h; series mostly up to 57.5 µM; activity change, negative = cytotoxicity: at the top concentration.
Summary of the method: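 Luminescence from the ATPlite ATP-monitoring reagent indicates viable cell number; lower signal means cytotoxicity. Cells received compound 16 h after seeding and were exposed for 48 h across five concentrations.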
`C=C(C(=O)O)[C@@H]1CC[C@@]2(C)CCC[C@@](C)(O)[C@@H]2C1` was tested, and the “activity change, negative = cytotoxicity” value was 13.8% (inactive).
`Cc1ccc(C)c(S(=O)(=O)n2cnc3ccccc32)c1` was tested, and the “activity change, negative = cytotoxicity” value was 10.4% (inactive).
For `COc1ccccc1CN[C@H]1CCCN[C@H]1c1ccccc1`, the “activity change, negative = cytotoxicity” value was -2.95% (inactive).
With `CC(CNS(=O)(=O)C(C)C)c1ccc(-c2ccc(C#N)cc2)cc1` (stereo not drawn) the Potency was 8.91 µM (active).
For `C[C@@]12CC3(S(=O)(=O)O)OC(O1)[C@]1(COC(=O)c4ccccc4)[C@H]3C[C@]21O[C@@H]1O[C@H](CO)[C@@H](O)[C@H](O)[C@H]1O`, the “activity change, negative = cytotoxicity” value was 10.2% [at 25.3 µM] (inactive).
In the case of `C=C1C2CCC3C(CCC4[C@@]3(C)CCC[C@@]4(C)C(=O)O)(C2)[C@@H]1OC(=O)/C(C)=C\C` (stereo partly drawn), the “activity change, negative = cytotoxicity” value is reported as -8.44% [at 25.3 µM] (inactive).
With `CC(CCO)CCC1C2(C)CCCC(C)(C)C2CC[C@@]1(C)O` (stereo partly drawn) the “activity change, negative = cytotoxicity” value was -0.329% [at 38.5 µM] (inactive).
For `O=C(OC1C=C(CO)C2C(OC3OC(CO)C(O)C(O)C3O)OC=CC12O)c1ccc(O)cc1` (stereo not drawn), the “activity change, negative = cytotoxicity” value was -4.23% [at 25.3 µM] (inactive).
In the case of `CC1(C)CC[C@]2(C(=O)O)CC[C@]3(C)C(=CCC4[C@@]5(C)C[C@@H](O)[C@H](O)[C@@](C)(CO)C5CC[C@]43C)C2C1` (stereo partly drawn), the “activity change, negative = cytotoxicity” value is reported as 0% [at 25.3 µM] (inactive).
`Cc1cccc(-c2nn3c(c2-c2ccnc4ccc(C(N)=O)cc24)CCC3)n1` was tested, and the “activity change, negative = cytotoxicity” value was 0% (inactive).
In the case of `CC1(C)C[C@@H]2[C@H](C1)[C@@]1(C)C[C@]13C(O)OC[C@]3(O)[C@H]2O` (stereo partly drawn), the “activity change, negative = cytotoxicity” value is reported as 18% (inactive).
For `COc1c2cc(c(O)c1OC)CCCCC(O)CCc1ccc(O)c-2c1` (stereo not drawn), the “activity change, negative = cytotoxicity” value was -10.2% [at 38.5 µM] (inactive).
With `CC1(C)CC2C(O)C3=C(CC(C)(O)C2C1)C(=O)OC3` (stereo not drawn) the “activity change, negative = cytotoxicity” value was 4.41% (inactive).
For `OCC1=C[C@@H](O)[C@@H]2C=CO[C@@H](O[C@@H]3O[C@H](CO)[C@@H](O)[C@H](O)[C@H]3O)[C@H]12`, the “activity change, negative = cytotoxicity” value was 1.37% [at 38.5 µM] (inactive).
For `CC1=CCC[C@@H]2[C@@](C)(CCc3ccoc3)[C@H](C(=O)O)CC[C@@]12C`, the “activity change, negative = cytotoxicity” value was 7.62% [at 38.5 µM] (inactive).
`Cc1cc(-n2c(=O)[nH]c(=O)n(C)c2=O)ccc1Oc1ccc(SC(F)(F)F)cc1` was tested, and the “activity change, negative = cytotoxicity” value was 17.1% (inactive).
`CC1(C)OC(=O)CC(O)C2(C)C1CC(=O)C1(C)C2C(O)CC2(C)C(c3ccoc3)OC(=O)C3OC321` (stereo not drawn) was tested, and the “activity change, negative = cytotoxicity” value was -6.54% [at 25.3 µM] (inactive).
`CC(=O)OC1C(O)/C(C)=C\C2C(OC(=O)c3ccccc3)C(C)CC2(OC(C)=O)C(OC(C)=O)C(C)/C=C/C(C)(C)C1OC(C)=O` (stereo not drawn) was tested, and the “activity change, negative = cytotoxicity” value was 0.825% [at 25.3 µM] (inactive).
`COC(=O)C1=C[C@@H](O)[C@@H](O)[C@H](O[C@@H]2O[C@H](CO)[C@@H](O)[C@H](O)[C@H]2OC(=O)/C=C/c2ccccc2)C1` was tested, and the “activity change, negative = cytotoxicity” value was -19.7% [at 25.3 µM] (inactive).
In the case of `N#CN1CCC[C@@H](n2nc(-c3ccc(Oc4ccc(F)cc4F)cc3)c(C(N)=O)c2N)C1`, the “activity change, negative = cytotoxicity” value is reported as 14% (inactive).
For `O=C(O)[C@H]1Cc2ccccc2CN1`, the activity change, negative = cytotoxicity was 14.2% [at 6.55 µM] (inactive).
In the case of `C=C(C)C1Cc2c(ccc3c2OCC(c2ccc(O)cc2O)C3)O1` (stereo not drawn), the “activity change, negative = cytotoxicity” value is reported as -2.91% [at 38.5 µM] (inactive).
In the case of `C=C[C@H]1[C@H](O[C@@H]2O[C@H](CO)[C@@H](O)[C@H](O)[C@H]2O)OC=C(C(=O)OC)[C@H]1CC=O`, the “activity change, negative = cytotoxicity” value is reported as -16.2% [at 38.5 µM] (inactive).
For `NC[C@H]1CCC[C@@H](CNC(=O)[C@@H](Cc2c[nH]c3ccccc23)NC(=O)N2CCC3(C=Cc4ccccc43)CC2)C1`, the “activity change, negative = cytotoxicity” value was 22% [at 38.5 µM] (inactive).
With `CC1C2=CC(=O)OC2(O)CC2C1CCC1C(C)(C)CCC(O)C21C` (stereo not drawn) the “activity change, negative = cytotoxicity” value was -6.52% [at 38.5 µM] (inactive).
In the case of `COc1ccc(C2(O)c3ccccc3NC(=O)C2OC)cc1` (stereo not drawn), the “activity change, negative = cytotoxicity” value is reported as -3.5% (inactive).
In the case of `C/C(=C\CCC(C)CCO)C(=O)OC[C@H]1O[C@@H](O[C@@H]2OC=C(C(=O)O)[C@H]3CC[C@](C)(O)[C@@H]23)C(O)[C@@H](O)C1O` (stereo partly drawn), the “activity change, negative = cytotoxicity” value is reported as 12.5% [at 25.3 µM] (inactive).
For `CC(C)C1(O)NC(=O)C(CC2(O)c3ccccc3N3C(=O)C(C)(C)NC32)n2c1nc1ccccc1c2=O` (stereo not drawn), the “activity change, negative = cytotoxicity” value was 18.7% [at 25.3 µM] (inactive).
`N#Cc1ccc(C2CCCc3cncn32)cc1` (stereo not drawn) was tested, and the “activity change, negative = cytotoxicity” value was -41.8% [at 25.3 µM] (inactive).
For `C=CC(C)(O)CC/C=C(\C)C(=O)O[C@@H]1[C@@H](O)[C@H](OC(C)(C=C)CC/C=C(\C)C(=O)O)O[C@H](CO)[C@H]1OC(=O)/C(C)=C/CCC(C)(O)C=C` (stereo partly drawn), the “activity change, negative = cytotoxicity” value was 5.77% [at 25.3 µM] (inactive).
With `CC1=C[C@H]2[C@@H](CC1=O)[C@H](C)C[C@H](O)[C@H]2C(C)C` the “activity change, negative = cytotoxicity” value was -30.5% (inactive).
For `CC(=C\C(C)O)/C=C(\C)C(=O)CC1CC(CC(N)=O)CC(=O)O1` (stereo not drawn), the “activity change, negative = cytotoxicity” value was -0.129% [at 38.5 µM] (inactive).
With `CC1(C)C[C@H](O)C[C@@]2(C)[C@H]1[C@H](O)C=C1COC(=O)[C@@]12O` the “activity change, negative = cytotoxicity” value was -31.8% (inactive).
For `CC(=O)Nc1cccc2c1c(Sc1ccc(Cl)cc1)c(C)n2CC(=O)O`, the “activity change, negative = cytotoxicity” value was 0.379% (inactive).
`Cc1oc2nc3c(c(NC(=O)CN4CCCC4=O)c2c1C)CCCC3` was tested, and the “activity change, negative = cytotoxicity” value was 21.1% (inactive).
In the case of `CCNC(=O)C1CC(F)(c2ccc(CN3CCCC3)c(F)c2)C1` (stereo not drawn), the “activity change, negative = cytotoxicity” value is reported as 26.5% (inactive).
`O=C(O)CC(CCc1ccccc1)OC1OC(CO)C(O)C(O)C1O` (stereo not drawn) was tested, and the “activity change, negative = cytotoxicity” value was 4.23% [at 38.5 µM] (inactive).
`CC1OC(O[C@H]2CC[C@@]3(C)C(CC[C@]4(C)C3CC=C3C5CC(C)(C)CC[C@]5(C(=O)OC5OC(CO)C(OC6OCC(OC7OCC(O)C(O)C7O)C(O)C6O)C(O)C5O)CC[C@]34C)C2(C)C)C(O)C(O)C1OC1OC(CO)C(O)C(OC2OC(CO)C(O)C(O)C2O)C1O` (stereo partly drawn) was tested, and the activity change, negative = cytotoxicity was 3.95% [at 6.55 µM] (inactive).

From PubChem BioAssay (NCATS)
% is set by controls: 0 for no effect and ±100 for the full control effect; potency is the fitted concentration of half-maximal effect.
